Laboratory results from PubChem BioAssay (Tox21).
Values without a mark were called inactive. Records with an inconclusive call do not appear. Where a call stands in place of a potency, no number is given. Calls of active or inactive are those of the source. Calls come from the whole dose curve; as a rule, active = well fitted curve in the direction sought with a large enough effect in the repeat runs; inconclusive = weak or mixed curves; inactive = no such curve, though single readings can be large; an effect the other way counts as inactive or inconclusive.

Tests used:
[1] = A CellTox Green Cytotoxicity Assay to monitor cytotoxicity in HepG2 cells - 24 hour (AID 1224878); note: nearly all actives have a fitted effect of over 45% in size
Procedure, shortened: (§1)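 Cells and non-lytic dye reagent are dispensed together (600 HepG2 cells/well) and incubated 5 h before DMSO compound transfer. Kinetic fluorescence is then recorded in the same wells during 40 h at 37 C.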

[2] = qHTS RealTime-Glo MT Cell Viability Assay in HEK293 cells - 0 hour (AID 1224880); note: top concentration of the series differs between compounds; nearly all actives have a fitted effect of over 45% in size
Procedure, shortened: (§2)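 Real-time viability in HEK293: signal arises when living cells convert a prosubstrate for NanoLuc in the medium, so luminescence tracks viable cell number. Compound (23 nL, DMSO) added 5 h post-seeding; kinetic reads at 0–40 h, 37 C.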

[3] = A CellTox Green Cytotoxicity Assay to monitor cytotoxicity in HEK293 cells - 32 hour (AID 1224881); note: nearly all actives have a fitted effect of over 40% in size; note: potency is the fitted concentration of half-maximal effect
Procedure, shortened: (§3)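 Cells (HEK293, 600/well) and dye reagent are dispensed together. After 5 h at 37 C, 23 nL compound is pinned in. Plates stay at 37 C for 40 h with fluorescence read at 0h, 8h, 16h, 24h, 32h and 40h.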

[4] = A CellTox Green Cytotoxicity Assay to monitor cytotoxicity in HepG2 cells - 0 hour (AID 1224882); note: nearly all actives have a fitted effect of over 35% in size
Procedure, shortened: as §1

[5] = A CellTox Green Cytotoxicity Assay to monitor cytotoxicity in HepG2 cells - 32 hour (AID 1224883); note: nearly all actives have a fitted effect of over 50% in size
Procedure, shortened: as §1

[6] = A CellTox Green Cytotoxicity Assay to monitor cytotoxicity in HEK293 cells - 8 hour (AID 1224884); note: nearly all actives have a fitted effect of over 35% in size
Procedure, shortened: as §3

[7] = qHTS RealTime-Glo MT Cell Viability Assay in HepG2 cells - 16 hour (AID 1224885); note: nearly all actives have a fitted effect of over 50% in size
Procedure, shortened: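 Real-time, nonlytic viability: 600 HepG2 cells/well mixed with NanoLuc enzyme plus prosubstrate; 5 h settle, compound (DMSO) added by pintool; luminescence monitored over 40 h at 37 C.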

[8] = qHTS RealTime-Glo MT Cell Viability Assay in HEK293 cells - 24 hour (AID 1224886); note: nearly all actives have a fitted effect of over 50% in size; note: potency is the fitted concentration of half-maximal effect; for activity change, negative = cytotoxicity: top concentration of the series differs between compounds
Procedure, shortened: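 Cells + reagent dispensed (600 cells/well, HEK293) → 5 h at 37 C/5% CO2 → 23 nL compound in DMSO pinned → 40 h at 37 C → luminescence read at 0, 8, 16, 24, 32, 40 h.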

[9] = qHTS RealTime-Glo MT Cell Viability Assay in HEK293 cells - 8 hour (AID 1224887); note: nearly all actives have a fitted effect of over 50% in size; note: potency is the fitted concentration of half-maximal effect; for activity change, negative = cytotoxicity: top concentration of the series differs between compounds
Procedure, shortened: as §2

[10] = A CellTox Green Cytotoxicity Assay to monitor cytotoxicity in HepG2 cells - 40 hour (AID 1224879); note: nearly all actives have a fitted effect of over 40% in size
Procedure, shortened: as §1

Structure (SMILES): CC(C)NCC(O)c1ccc2ccccc2c1 (configuration not stated)
- Potency [1]: inactive
- Potency [2]: inactive
- Potency [3]: inactive
- Potency [4]: inactive
- Potency [5]: inactive
- Potency [6]: inactive
- outcome [7]: inactive
- Potency [8]: inactive
- Potency [9]: inactive

Structure (SMILES): NCc1ccc(S(N)(=O)=O)cc1
- Potency [1]: inactive
- Potency [2]: inactive
- Potency [3]: inactive
- Potency [4]: inactive
- Potency [5]: inactive
- Potency [6]: inactive
- outcome [7]: inactive
- Potency [8]: inactive
- Potency [9]: inactive

Structure (SMILES): CN(C)CCN(C)CCO
- Potency [1]: inactive
- Potency [10]: inactive
- Potency [2]: inactive
- Potency [3]: inactive
- Potency [5]: inactive
- Potency [6]: inactive
- outcome [7]: inactive
- Potency [8]: inactive
- Potency [9]: inactive

Structure (SMILES): CC(O)COC(C)(C)C (configuration not stated)
- Potency [1]: inactive
- Potency [2]: inactive
- Potency [3]: inactive
- Potency [4]: inactive
- Potency [5]: inactive
- Potency [6]: inactive
- outcome [7]: inactive
- Potency [8]: inactive
- Potency [9]: inactive

Structure (SMILES): CC(S)C(C)S (configuration not stated)
- Potency [1]: inactive
- Potency [2]: inactive
- Potency [3]: inactive
- Potency [4]: inactive
- Potency [5]: inactive
- Potency [6]: inactive
- outcome [7]: inactive
- Potency [8]: inactive
- Potency [9]: inactive

Structure (SMILES): CCC(=O)c1c(O)cc(O)cc1O
- Potency [1]: inactive
- Potency [10]: inactive
- Potency [2]: inactive
- Potency [4]: inactive
- Potency [5]: inactive
- Potency [6]: inactive
- outcome [7]: inactive
- Potency [8]: inactive
- Potency [9]: inactive

Structure (SMILES): CCCCCCCCCCOC(C)=O
- Potency [1]: inactive
- Potency [10]: inactive
- Potency [3]: inactive
- Potency [5]: inactive
- Potency [6]: inactive
- outcome [7]: inactive
- Potency [8]: inactive
- Potency [9]: inactive

Structure (SMILES): CC1(C)CC(OC(=O)CCCCCCCCC(=O)OC2CC(C)(C)NC(C)(C)C2)CC(C)(C)N1
- cytotoxicity [1]: -8.38% [at 15.8 µM]
- activity change, negative = cytotoxicity [2]: 17.6% [at 15.8 µM]
- cytotoxicity increase [3]: -5.67% [at 15.8 µM]
- cytotoxicity [4]: -7.52% [at 15.8 µM]
- cytotoxicity increase [5]: -10.5% [at 15.8 µM]
- cytotoxicity increase [6]: -2.02% [at 15.8 µM]
- activity change, negative = cytotoxic [7]: -0.753% [at 15.8 µM]
- activity change, negative = cytotoxicity [8]: 13.9% [at 15.8 µM]
- activity change, negative = cytotoxicity [9]: 1.91% [at 15.8 µM]

Structure (SMILES): C/C=C(\C)C(=O)OCCc1ccccc1
- Potency [1]: inactive
- Potency [10]: inactive
- Potency [2]: inactive
- Potency [4]: inactive
- Potency [5]: inactive
- outcome [7]: inactive
- Potency [8]: inactive
- Potency [9]: inactive

Structure (SMILES): COc1cc(/C=C/C(N)=O)cc(OC)c1OC
- Potency [1]: inactive
- Potency [10]: inactive
- Potency [2]: inactive
- Potency [3]: inactive
- Potency [6]: inactive
- outcome [7]: inactive
- Potency [8]: inactive
- Potency [9]: inactive

Structure (SMILES): CC(=O)C(C)O (configuration not stated)
- Potency [1]: inactive
- Potency [10]: inactive
- Potency [2]: inactive
- Potency [3]: inactive
- Potency [6]: inactive
- outcome [7]: inactive
- Potency [8]: inactive
- Potency [9]: inactive

Structure (SMILES): CCCC(=O)Nc1ccc(OCC(O)CNC(C)C)c(C(C)=O)c1 (configuration not stated)
- Potency [1]: inactive
- Potency [10]: inactive
- Potency [2]: inactive
- Potency [3]: inactive
- Potency [5]: inactive
- Potency [6]: inactive
- outcome [7]: inactive
- Potency [8]: inactive
- Potency [9]: inactive

Structure (SMILES): Cc1cc(C)c(C(=O)O)c(C)c1
- Potency [1]: inactive
- Potency [10]: inactive
- Potency [2]: inactive
- Potency [3]: inactive
- Potency [6]: inactive
- outcome [7]: inactive
- Potency [8]: inactive
- Potency [9]: inactive

Structure (SMILES): CCC(C)C(C)=O (configuration not stated)
- Potency [1]: inactive
- Potency [2]: inactive
- Potency [3]: inactive
- Potency [4]: inactive
- Potency [5]: inactive
- Potency [6]: inactive
- outcome [7]: inactive
- Potency [8]: inactive
- Potency [9]: inactive

Structure (SMILES): O=C(CCCl)NCCc1ccccc1
- Potency [1]: inactive
- Potency [2]: inactive
- Potency [3]: inactive
- Potency [4]: inactive
- Potency [5]: inactive
- Potency [6]: inactive
- outcome [7]: inactive
- Potency [8]: inactive
- Potency [9]: inactive

Structure (SMILES): CCCC(=O)OC/C=C(\C)CCC=C(C)C
- Potency [1]: inactive
- Potency [2]: inactive
- Potency [3]: 49 µM (active)
- Potency [4]: inactive
- Potency [6]: inactive
- outcome [7]: inactive
- Potency [8]: inactive
- Potency [9]: inactive

Structure (SMILES): COc1c2occc2c(OC)c2c(=O)cc(C)oc12
- Potency [1]: inactive
- Potency [2]: inactive
- Potency [3]: inactive
- Potency [4]: inactive
- Potency [5]: inactive
- Potency [6]: inactive
- outcome [7]: inactive
- Potency [8]: 8.49 µM (active)
- Potency [9]: 9.52 µM (active)

Structure (SMILES): OCC1(CO)COCOC1
- Potency [10]: inactive
- Potency [2]: inactive
- Potency [3]: inactive
- Potency [4]: inactive
- Potency [6]: inactive
- outcome [7]: inactive
- Potency [8]: inactive
- Potency [9]: inactive

Structure (SMILES): CCO
- Potency [1]: inactive
- Potency [2]: inactive
- Potency [3]: inactive
- Potency [5]: inactive
- Potency [6]: inactive
- outcome [7]: inactive
- Potency [8]: inactive
- Potency [9]: inactive

Structure (SMILES): CCCCCC/C=C/C(=O)OC
- Potency [2]: inactive
- Potency [6]: inactive
- outcome [7]: inactive
- Potency [8]: inactive
- Potency [9]: inactive

Structure (SMILES): Cc1c(N)cccc1Cl
- Potency [1]: inactive
- Potency [2]: inactive
- Potency [3]: inactive
- Potency [4]: inactive
- Potency [5]: inactive
- Potency [6]: inactive
- outcome [7]: inactive
- Potency [8]: inactive
- Potency [9]: inactive

Structure (SMILES): COc1ccc(CCO)cc1
- Potency [1]: inactive
- Potency [2]: inactive
- Potency [3]: inactive
- Potency [4]: inactive
- Potency [6]: inactive
- outcome [7]: inactive
- Potency [8]: inactive
- Potency [9]: inactive

Structure (SMILES): N#Cc1ccccc1O
- Potency [1]: inactive
- Potency [2]: inactive
- Potency [3]: inactive
- Potency [4]: inactive
- Potency [5]: inactive
- Potency [6]: inactive
- outcome [7]: inactive
- Potency [8]: inactive
- Potency [9]: inactive

Structure (SMILES): CCCCCCCCCOC(=O)c1ccccc1C(=O)OCCCCCCCCC
- Potency [1]: inactive
- Potency [2]: inactive
- Potency [3]: inactive
- Potency [4]: inactive
- Potency [5]: inactive
- Potency [6]: inactive
- outcome [7]: inactive
- Potency [8]: inactive
- Potency [9]: inactive

Structure (SMILES): C[C@H]1[C@@H](c2ccccc2)NC(=O)N1C
- Potency [1]: inactive
- Potency [2]: inactive
- Potency [3]: inactive
- Potency [4]: inactive
- Potency [5]: inactive
- Potency [6]: inactive
- outcome [7]: inactive
- Potency [8]: inactive
- Potency [9]: inactive
